Activity calls are given as the source filed them. No stated cut-off is given here; in the data, active means inhibition above about 30%; inactive means the rest.

In PubChem BioAssay one finds inhibition data, which are given here for 17 compounds.

A short description of this experiment: growth suppression of yeast trafficking mutant, preliminary HTS, modulators of trafficking downstream of Golgi apparatus project, 1536-format plate, OD 615 nm (AID 637). The following applies: yeast transport mutant growth, absorbance 615 nm, 18 h; hits give high values.
As a reminder, the inhibition is the change of the read-out against control, counted positive when it falls. `O=C(Cn1cc2c(n1)CCCCC2)N1CCc2ccccc21`: the inhibition is -7.87% (inactive). Regarding `CC(C)c1nccn1S(=O)(=O)c1cc(Cl)ccc1Cl`, the inhibition was -3.83% (inactive). For `CC(=O)Nc1cccc(NC(=O)CSc2nn3c(=O)c(C)nnc3s2)c1` the value was -4.33% (inactive); for `CCOc1ccc2nc(Nc3nc4c(c(=O)[nH]3)CCC4)nc(C)c2c1`, 1.83% (inactive); for `C(=N\c1c(-c2ccccc2)nc2n1CCS2)/c1ccccc1`, -6% (inactive). As for `CCN(CC)S(=O)(=O)c1ccc2oc(C(=O)N3CCOCC3)c(C)c2c1`, the inhibition was -4.84% (inactive). For `CCOC(=O)C1CCN(Cc2ccc(OC)c(C)c2OC)CC1` the value was -7.1% (inactive); for `Cc1cc(N)n2nc(-c3ccccc3)cc2n1`, -0.33% (inactive); for `Cc1nnc(SCC(=O)Nc2sc3c(c2C#N)CCCC3)[nH]c1=O`, -4.83% (inactive). The same measure for `Cc1cc(NC(=O)COc2cccc(C)c2C)no1`: -4.26% (inactive); for `Cc1cc(C)c(NC(=O)CSc2nc3c(c(=O)n2C)SC(C)C3)c(C)c1` (configuration not stated): 10% (inactive). Turning to `CC(=O)c1ccc(OCC(O)CN2CCN(CCO)CC2)cc1` (configuration not stated), the inhibition was 2.33% (inactive). For `CCn1cc(C(=O)NCC2CCCO2)c(=O)c2cc(S(=O)(=O)N(C)C)ccc21` (configuration not stated) the value was -3.83% (inactive); for `C=CCSc1nc(N)c2c(C)c(C)sc2n1`, -8.33% (inactive).

On to `CC1CCCN(C(=O)c2cc3c(-c4ccc(Cl)cc4)nn(C)c3s2)C1` (configuration not stated), for which the inhibition is 3% (inactive).

Consider `COc1cccc2cc(C(=O)OC3CCN(C)CC3)c(=O)oc12`, for which the inhibition was 0.67% (inactive). For `COC(=O)c1cn(C(=O)c2ccc(Br)o2)c2ccccc12` the value was -1.33% (inactive).
